Compounds with a hit are over-represented: about 4% of the library has one in this group of screens.
Mtb FBA inh: inhibits M. tuberculosis FBA enzyme. P9WQA3. purified M. tuberculosis FBA, fluorescence read-out. inhibition, % at 1 µM. 360,000 tested, 2.3% active;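 also: 0% = vehicle and 100% = reference inhibitor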
Target sequence (P9WQA3 whole entry, looked up): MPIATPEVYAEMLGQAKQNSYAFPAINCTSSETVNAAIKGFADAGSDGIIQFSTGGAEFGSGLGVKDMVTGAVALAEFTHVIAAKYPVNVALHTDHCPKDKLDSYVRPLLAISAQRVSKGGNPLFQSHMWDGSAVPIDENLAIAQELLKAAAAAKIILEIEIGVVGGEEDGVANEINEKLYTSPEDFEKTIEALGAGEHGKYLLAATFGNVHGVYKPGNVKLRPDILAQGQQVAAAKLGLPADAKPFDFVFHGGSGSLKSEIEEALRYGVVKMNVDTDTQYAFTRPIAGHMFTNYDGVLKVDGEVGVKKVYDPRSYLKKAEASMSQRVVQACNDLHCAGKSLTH
Mtb bLac sens: beta-lactam sensitization of Mtb H37Rv; M. tuberculosis H37Rv growth with meropenem, percent inhibition; inhibition, % at 25 µM; 330,000 tested, 0.27% active; AID 434955; call rule not given here;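 also: growth measured after seven days incubation then overnight dye step; 0% = bacteria only wells and 100% = bacteria with antibiotic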
UGM FP inh: Mtb UDP-galactopyranose mutase inhibition. P9WIQ1. purified UGM, fluorescence polarization probe displacement. inhibition, % at 10 µM. 320,000 tested, 0.06% active. AID 504406; in the data active = inhibition above about 10%, passing the limit was not always enough
Rv3671c protease: inhibitors of M. tuberculosis serine protease Rv3671c; AID 2606; 320,000 tested, 0.048% active; P9WHR9; inhibition, % at 5.96 µM; in the data active = inhibition above about 38%;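 also: extracellular domain of Rv3671c used as enzyme; 0% = enzyme with DMSO and 100% = no enzyme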
GDH-TPI counter-1: GDH-TPI coupled enzyme inhibition counter-screen; 360,000 tested, 1.2% active; inhibition, % at 4.8 µM; AID 588335; GDH-TPI coupled enzyme counterscreen, NADH absorbance; in the data active = inhibition above about 30%;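 also: 0% = DMSO wells and 100% = wells lacking the enzyme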
RecA intein inh: Mtb RecA intein splicing inhibition; P9WHJ3; 290,000 tested, 0.75% active; cell-free RecA intein splicing, fluorescence; AID 2221; inhibition, % (no concentration beside the values); in the data active = inhibition above about 30%;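 also: 0% = vehicle wells and 100% = reference inhibitor control wells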
Mtb FBA inh conf: confirmation of M. tuberculosis fructose-bisphosphate aldolase inhibitors. shares compounds with Mtb FBA inh. purified M. tuberculosis FBA, fluorescence read-out. inhibition, % at 1 µM. 5,600 tested, 78% active. AID 651616;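 also: 0% = vehicle wells and 100% = reference inhibitor wells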
GDH-TPI counter-2: counter-screen for M. tuberculosis FBA inhibitors: GDH-TPI coupled enzyme inhibition; shares compounds with Mtb FBA inh; inhibition, % at 1 µM; GDH-TPI coupled enzyme counterscreen, fluorescence; 5,600 tested, 81% active; AID 652141; in the data active = inhibition above about 10%
* marks the source's active call; other numbers are inactive results; . = not tested or not shown; + = active, no number. Rule as the data show it, unless noted: active = inhibition above about 27%; inactive = the rest.

SMILES	Mtb FBA inh	Mtb bLac sens	UGM FP inh	Rv3671c protease	GDH-TPI counter-1	RecA intein inh	Mtb FBA inh conf	GDH-TPI counter-2
c1ccc2[nH]c(CN3CCOCC3)nc2c1	2	3	1	4	11	-5	.	.
Cc1ccc(CN2CCSc3ccc(C(=O)NCC4CCCO4)cc32)cc1 (stereo unspecified)	58*	3	-1	8	10	-4	47*	23*
CCOC(=O)Cc1csc(NC(=O)/C=C/c2ccc(Cl)cc2)n1	-5	1	1	5	22	1	.	.
COC(=O)C1=CN(Cc2cccs2)C=C(C(=O)OC)C1c1ccc(OC)cc1OC	85*	2	0	-12	-4	-182	89*	93*
CCOC(=O)c1nn(-c2ccc(Cl)cc2)c2nc(CC)c(C#N)c(=O)n12	37*	8	2	-6	21	-1	1	1
C/C=C(/C)C(=O)O[C@H]1[C@@H](O)c2c(ccc3ccc(=O)oc23)OC1(C)C	34*	-2	1	-4	20	-1	93*	79*
CC(C)n1c(=O)c2ccccc2n1Cc1cn(-c2ccc(Cl)cc2)nn1	56*	.	.	.	.	.	35*	30*
CN1CN(C)c2cccc3cccc1c23	98*	-2	-2	6	16	-7	48*	40*
COc1ccccc1-c1cc2ccccc2[nH]1	90*	7	0	4	12	5	49*	27*
CN1CCN(C2=C(Cl)C(=O)N(CCc3ccccc3)C2=O)CC1	-1	8	-1	-2	0	3	.	.
CC(OC(=O)C1CCN(S(=O)(=O)c2ccc(C(C)(C)C)cc2)CC1)C(=O)N(C)C1CCCCC1 (stereo unspecified)	4	.	.	.	17	.	.	.
CCOc1ccc(N2CC(C(=O)Nc3nnc(CC)s3)CC2=O)cc1 (stereo unspecified)	1	1	2	8	10	-1	.	.
CN(C(=O)OC(C)(C)C)c1ccc(-c2nc3ccccc3s2)cc1	45*	79	0	-14	18	4	+	+
COCCCn1c(N)c(-c2nc3ccccc3n2C)c2nc3ccccc3nc21	2	100	0	-5	15	-47	.	.
CCCNC(=O)c1cn(CC)c2cc(N3CCN(C(=O)c4ccco4)CC3)c(F)cc2c1=O	80*	87	1	-6	10	-6	142*	113*
COc1ccc(N(C)C(=O)c2ccc(NC(=O)CCS(=O)(=O)c3cccs3)cc2)cc1	-3	1	-4	-9	2	2	.	.
CCCCc1cc(=O)oc2cc(C)cc(OC(C)C(=O)NCc3cccnc3)c12 (stereo unspecified)	56*	-4	1	0	-5	0	55*	43*
O=C(CN1CCN(CN2C(=O)NC3(CCCCCC3)C2=O)CC1)Nc1ccc(F)cc1	3	0	2	-4	10	.	.	.
CCOC(=O)C1=C(COC(=O)C2CC(=O)N(c3ccccc3CC)C2)NC(=O)NC1C (stereo unspecified)	-1	.	.	.	4	.	.	.
O=C(/C=C/c1cn(-c2ccccc2)nc1-c1cccs1)NCCN1CCOCC1	46*	1	-1	-8	26	4	143*	87*
O=C(Nc1nc2nc(-c3ccccc3)cc(-c3ccccc3)n2n1)c1ccco1	43*	-13	3	-19	28	3	132*	98*
COc1cc(/C=C/C(=O)O)cc(S(=O)(=O)Nc2ccc(S(=O)(=O)N3CCCCC3)cc2)c1OC	5	.	.	.	8	.	.	.
Cc1ccc(NC(=O)CSc2n[nH]c(-c3cccnc3)n2)c(Br)c1	2	4	0	9	2	-1	.	.
CS(=O)(=O)c1ccc2nc(NC(=O)c3ccc(Cl)cc3)sc2c1	6	-10	-3	0	24	.	.	.
CC(C)(C)[C@H]1CCC(=O)N([C@H](CN=[N+]=[N-])Cc2ccccc2)CC1	1	-4	-1	-8	-1	-4	.	.
SMILES	Mtb FBA inh	Mtb bLac sens	UGM FP inh	Rv3671c protease	GDH-TPI counter-1	RecA intein inh	Mtb FBA inh conf	GDH-TPI counter-2
Cc1cccn2c(=O)c3cc(C(=O)N4CCCCC4)sc3nc12	64*	5	-1	-3	31*	-11	122*	83*
Cn1c(=O)c2cc(NC(=O)NCc3ccc(Cl)cc3Cl)ccc2n1Cc1ccccc1	48*	.	.	.	8	.	152*	117*
O=C(N/N=C/c1ccccc1Cl)c1[nH]c2ccc(Br)cc2c1-c1ccccc1	3	-4	-2	-142	7	19	.	.
COc1cc(C2C(C#N)=C(N)Oc3cc(C)n(CC4CCCO4)c(=O)c32)cc2c1OCO2 (stereo unspecified)	3	.	.	.	4	-3	.	.
FC(F)(F)c1cc(-c2cccs2)nc(-n2cc(Cl)cn2)n1	30*	0	0	0	20	-1	41*	35*
CCCCC[n+]1cccc2c3ccccc3ccc21	100*	9	0	-2	9	-1	85*	61*
Cc1oc2cc3oc(=O)c(CC(=O)N[C@H](C(=O)N[C@@H](C(=O)O)c4ccccc4)C(C)C)c(C)c3cc2c1C	9	2	0	0	23	3	.	.
CN1CCC(N(C)S(=O)(=O)c2ccc(NC(=O)COc3ccc(F)cc3Cl)cc2)CC1	0	6	1	4	5	4	.	.
Cc1cc(=O)oc2cc(OCC(=O)N/N=C/c3ccccc3O)ccc12	2	5	-2	-2	2	-3	.	.
CC(=O)Nc1ccc(S(=O)(=O)N2CCCC2)cc1	-1	0	-2	-4	6	2	.	.
Cc1c(OC(C)C(=O)NCCCN2CCOCC2)ccc2c3c(c(=O)oc12)CCCC3 (stereo unspecified)	27*	3	3	-5	0	-6	48*	38*
COc1ccc(CCNC(=O)c2ccc3c(c2)N(Cc2ccc(C)cc2)CCS3)cc1OC	54*	1	1	1	9	0	64*	51*
Cc1cccc(OCC(=O)Nc2ccccc2N2CCCC2)c1C	3	55	0	6	2	-3	.	.
CCOCCCNC(=O)c1cc2c(=O)n3cccc(C)c3nc2n1C	15	-2	-1	-3	14	-10	.	.
COc1ccc(-c2c(C)oc3c(CN4CCN(C)CC4)c(O)ccc3c2=O)cc1	102*	-3	1	1	20	-3	63*	40*
OC(c1ccc(F)cc1)c1ncc(-c2cccc3ccccc23)[nH]1 (stereo unspecified)	49*	.	.	.	-4	.	5	-4
CC1CC(C)CN(c2oc(-c3ccco3)nc2C#N)C1 (stereo unspecified)	91*	0	.	0	19	-3	6	4
Cc1ccc2c(c1)c1c(c(=O)n(-c3ccccc3)c(=O)n1CC(=O)NCC1CCCO1)n2C (stereo unspecified)	56*	7	-2	-4	-3	-1	76*	52*
COC(=O)C1C(O)=C(C=Nc2cccc3ccccc23)C(=O)CC1(C)C (stereo unspecified)	32*	91	-1	-8	5	-2	131*	93*

Screening data as filed in PubChem BioAssay.
